“And” between values parts separate entries of the source, which are not always exact repeats. Equal values may be shown once. Screen size: about 220,000 compounds; about 3,300 (1.5%) were called active. The full list was thinned out, with actives kept by preference. Values without a mark were called inactive.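 How the source made its calls: active means compounds that cut the protein-peptide binding signal by more than 50% relative to plate controls in a single-dose test; inactive means the rest.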

The target of this experiment is Induced myeloid leukemia cell differentiation protein Mcl-1 (Homo sapiens) (UniProt Q07820). In words: Mcl-1/Noxa binding inhibitors, primary screen, biochemical, TR-FRET, 1536-well (AID 1022).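 Further: His-tagged Mcl-1 with rhodamine Noxa BH3 peptide and terbium anti-His antibody; 0% = Mcl-1 plus Noxa peptide wells and 100% = peptide-only wells.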 The note with it: TR-FRET Mcl-1/Noxa peptide binding, 2 h; at 21.7 µM; hits give high values.
Sequence of Induced myeloid leukemia cell differentiation protein Mcl-1 (Homo sapiens) (Q07820 whole entry, looked up): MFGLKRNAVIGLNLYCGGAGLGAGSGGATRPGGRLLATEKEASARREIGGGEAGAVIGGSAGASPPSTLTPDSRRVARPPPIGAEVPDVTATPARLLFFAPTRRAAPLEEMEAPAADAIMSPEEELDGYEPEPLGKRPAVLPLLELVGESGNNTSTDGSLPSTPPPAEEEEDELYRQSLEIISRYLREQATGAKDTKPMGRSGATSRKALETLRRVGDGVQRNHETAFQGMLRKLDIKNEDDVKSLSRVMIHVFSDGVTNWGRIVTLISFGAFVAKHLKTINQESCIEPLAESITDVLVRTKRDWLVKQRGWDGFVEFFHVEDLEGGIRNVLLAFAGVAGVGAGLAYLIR
In the case of `CC(C)(C)C(=O)CSc1nc2ccccc2o1`, the inhibition is 8.46%. In the case of `CSc1nnc(SCc2nc3sc(C(=O)O)c(C)c3c(=O)[nH]2)s1`, the inhibition is 70.6% (active).

For `Cc1ccc(Nc2nc(Cl)c(C=O)s2)cc1`, the inhibition is 10.2%. In the case of `Cc1ccc(-c2csc(-c3cc(C)on3)n2)cc1` it was -2.5%. On to `C=CCn1c2ccccc2c2nnc(SC(CC)C(=O)Nc3nc(C)c(C(=O)OCC)s3)nc21` (configuration not stated), for which the inhibition was 11.2%. With `S=c1[nH]nc(-c2ccco2)n1/N=C/c1ccccc1`, the inhibition was 32.5%. In the case of `O=C(O)/C=C/C(=O)NNc1ccc([N+](=O)[O-])cc1` it was 54.4% (active); in that of `CCNc1nc(-c2cc3ccccc3o2)cs1`, 37.2%. In the case of `O=C(Nc1cccc2c1N(C(=O)c1ccco1)CCC2)c1ccco1` it was 18.1%; in that of `COC(=O)c1nc(NC(=O)c2ccc(F)cc2)n[nH]1`, -6.78%. In the case of `O=S(=O)(NCCc1csc(-c2ccccc2)n1)c1cccnc1` it was -1.4%.

As to `CCCCSc1nc2ccccc2[nH]1`, the inhibition was 12.9%. In the case of `CC(NC(=O)COC(=O)c1ccc(Cl)cc1O)c1ccc(F)cc1` (configuration not stated) it was 0.03%. The same measure for `CC(C)CNC(=S)NC(=O)c1ccc(Cl)cc1`: 62.4% (active). In the case of `CC(=O)Nc1ccc(NC(=S)NC(=O)/C=C/c2ccccc2)cc1` it was 3.86%. Consider `COc1ccc(N2C(=O)CC(Sc3n[nH]c(-c4ccc(C)cc4)n3)C2=O)cc1` (configuration not stated), for which the inhibition was 36%. As for `CCCN(CCC)S(=O)(=O)c1ccc(C(=O)NNC(=O)c2cc(OC)c(OC)c(OC)c2)cc1`, the inhibition is 14.9%. On to `Cc1ccc(-c2n[nH]c(=S)n2/N=C/c2cc3c(cc2[N+](=O)[O-])OCO3)cc1`, for which the inhibition was 63.6% (active). Regarding `CCOC(=O)CN(C(=O)COc1nc(-c2ccccc2)cc(C)c1C#N)c1ccc(F)cc1`, the inhibition was 7.27%.

In the case of `CCCc1nc2c(c(=O)c3ccccc3n2C)c(=O)n1-c1cc(C)cc(C)c1`, the inhibition was 5.11%. On to `CCCCCn1c(=O)c(C(=O)OCC)c(Cl)c2ccccc21`, for which the inhibition is -2.04%.

Turning to `Cc1ccc(Nc2nnc(SCC(=O)c3cc4ccccc4o3)s2)cc1C`, the inhibition was 24.3%. Take `O=C(Cn1c[n+](CC(=O)c2ccc([N+](=O)[O-])cc2)cn1)c1ccc([N+](=O)[O-])cc1`: the inhibition is 27.4% and -7.77%. In the case of `O=C(CN1CCOCC1)N/N=C/c1ccc(-c2ccc(Br)cc2)o1` it was 10.4%; in that of `COC(=O)c1nc(NC(=O)c2ccc(C(C)(C)C)cc2)n[nH]1`, 69.2% (active); in that of `O=C(Nc1nnc(SCc2c(Cl)cccc2Cl)s1)c1cccc([N+](=O)[O-])c1`, 27.4%. Regarding `CN(C)/C=C(/C(=O)c1ccc(Cl)c(Cl)c1)c1nnnn1-c1ccccc1`, the inhibition is -12.2%. Take `C/C=C\C=C\C(=O)N1CC2(CC(c3cccc(NC(=O)/C(C)=C\C)c3)=NO2)C[C@H]1C(N)=O` (some centres not stated): the inhibition is -3.38%.

`O=[N+]([O-])C(=c1ccc2c(c1)N1C3=C(CCCC3)CC3CCCCC31N=2)[N+](=O)[O-]` (configuration not stated): the inhibition is 99.2% (active). In the case of `CN1CCN(CCNC(=O)Nc2ccc([N+](=O)[O-])cc2)CC1` it was 6.06%; in that of `N#C/C(=C/c1ccc(-c2ccccc2[N+](=O)[O-])o1)C(=O)NCCN1CCCCC1`, 26.3%; in that of `Cc1[nH]n(-c2ccccc2)c(=O)c1N=Nc1ccccc1C(=O)N1CCCCC1`, 11.2%. In the case of `CC(=O)c1c(C)[nH]c(=S)c(C#N)c1-c1ccc(F)cc1` it was -4.64%; in that of `COc1cc(NC(=O)c2ccc(CNc3c(N4CCCC4)c(=O)c3=O)cc2)cc(OC)c1OC`, 8.38%; in that of `O=C(Nc1ccc(S(=O)(=O)Nc2nccs2)cc1)c1cc(-c2ccncc2)nc2ccccc12`, 89.7% (active). In the case of `CCN(/N=C/c1ccccc1)c1cc(=O)n(C)c(=O)[nH]1` it was 21%.

Consider `Cc1ccc(S(=O)(=O)NNC(=S)NC(C)(C)C)cc1`, for which the inhibition was -14.3%. With `CNC1(c2nnnn2-c2c(C)cccc2C)CCOC(C)(C)C1` (configuration not stated), the inhibition is -14.2%. As to `CC(NCc1ccccc1OC1CCCC1)c1ccccc1` (configuration not stated), the inhibition was -3.22%. In the case of `Cc1ccc(S(=O)(=O)c2ccc(Cl)cc2)cc1S(=O)(=O)NC(C(=O)O)C(C)C` (configuration not stated), the inhibition was 24%. `CCc1nnc(NC(=O)c2cccc(S(=O)(=O)N(C)c3ccc(OC)cc3)c2)s1`: the inhibition was 10.9%. In the case of `O=S(=O)(c1cccc(-c2nnc3n2CCCCC3)c1)N1CCOCC1` it was 3.07%. As for `CSc1sc(C(=O)NC(=O)NCc2cccnc2)c(C)c1-c1ccon1`, the inhibition was -5.48%. The same measure for `COc1cc(/C=C(\C#N)C(=O)Nc2ccc3ccccc3c2)c([N+](=O)[O-])cc1OC`: 50.2%; for `CCOC(=O)c1sc2nc(CSc3ccccc3)[nH]c(=O)c2c1C`: -3.55%; for `CCOc1ccc(N=C2SC(C(=O)O)CC(=O)N2C)cc1` (configuration not stated): 16.1%.

`O=c1[nH]c(=S)[nH]c2[nH]c(=S)[nH]c12`: the inhibition was 95.1% (active). In the case of `O=C(NC1CCCCC1)N1CCc2[nH]c3ccccc3c2C1` it was -13%; in that of `O=c1cc(CO)oc(C(Nc2cccc(C(F)(F)F)c2)c2ccccn2)c1O` (configuration not stated), 70% (active); in that of `CCCCCCCC(=O)OC(CN1CCCCCC1)CN1CCCC1=O` (configuration not stated), -0.02%. The same measure for `O=C(Nc1ccc(Cl)cc1)c1ccsn1`: 11.5%; for `Cc1ccc(Cn2c(C)nc3c(c2=O)c2nc4ccccc4nc2n3Cc2ccco2)cc1`: 63.1% (active); for `COC(=O)CC1=NN(c2ccccc2)C(=O)C1`: 19.1%. The same measure for `C/C(Cc1ccccc1)=N\NC(=O)CNC(=O)c1ccccc1Cl`: -7.79%. With `COc1ccc2nc(NC(=O)NC3CCCCC3)sc2c1`, the inhibition was -0.53%. Regarding `COc1ccc(NC2=CC(=S)NC(C)(C)C2)cc1`, the inhibition is 19.2%.

For the compound `Cc1ccc(/C=C/C(=O)Nc2ccc([N+](=O)[O-])c(NC(=O)/C=C/c3ccc(C)o3)c2)o1`, the inhibition was 88.8% (active). The same measure for `O=C(c1ccco1)N1CCN(CCOc2ccccc2)CC1`: 10.5%; for `CCN(CC)CCCNC(=O)c1ccc2c(=O)n(Cc3ccc4c(c3)OCO4)c(=S)[nH]c2c1`: 25.2%; for `C=C(C)CNC(=S)Nc1ccc(S(=O)(=O)Nc2cnc3ccccc3n2)cc1`: 6.78%.

In the case of `Cc1cccc(N(CC(=O)N=Nc2c(O)[nH]c3ccccc23)S(C)(=O)=O)c1C`, the inhibition was 9.08%. In the case of `COCCn1nnnc1C(c1cc2ccc(OC)cc2[nH]c1=O)N1CCc2ccccc2C1` (configuration not stated) it was 58.9% (active). The same measure for `CCOc1ccc(-c2n[nH]c(=S)n2/N=C/c2cc3c(cc2[N+](=O)[O-])OCO3)cc1`: 48.5%; for `CCc1nnc(NC(=O)/C=C/c2ccc(C)o2)s1`: 19.4%; for `COc1ccc(OCC(=O)Nc2ccc(N3CCC(C)CC3)cc2)cc1`: 5.22%. In the case of `CN(C)c1cc(-c2ccc(F)cc2)oc(=O)c1Cl` it was 11.2%; in that of `NC(=O)c1ccc(NC(=O)COC(=O)c2ccc([N+](=O)[O-])cc2)cc1`, -10.3%. As to `CN(CC(=O)NCCc1ccccn1)S(=O)(=O)c1ccc(Cl)cc1`, the inhibition was 0.36%.

For `NC(=O)c1c(NC(=O)CSc2nc(N)cc(=O)[nH]2)sc2c1CCCC2`, the inhibition was 39.5%. In the case of `COc1ccc2nc(Nc3nc(-c4ccncc4)cs3)sc2c1` it was 43.5%; in that of `CSC1=NCCN1C(=O)Cc1cccc2ccccc12`, -0.87%. In the case of `CCn1nc(C)c(/C=N/NC(=O)Cc2ccc(Cl)cc2)c1C` it was 91.8% (active); in that of `CC1(C)CC(=O)C(N=Nc2c(F)cccc2F)=C(O)C1`, -2.76%. In the case of `Clc1cccc(-c2nc3nc4ccccc4nc3n2Cc2ccco2)c1` it was 4.89%; in that of `COc1ccc(Nc2nc(-c3ccccc3)cs2)cc1`, 13.3%. For `CCOC(=O)C1C(c2ccc(OC)c(OC)c2)c2c([nH][nH]c2=O)CC1(C)O` (configuration not stated), the inhibition is -16.2%. For `O=C(C1=C(O)C(=O)N(CCOCCO)C1c1ccccn1)c1cccs1` (configuration not stated), the inhibition is 11.8%. For the compound `O=[N+]([O-])c1ccc(N/N=C/c2ccccc2)cc1`, the inhibition was 1.75%. For `Cc1nnc(N/N=C/c2cccs2)[nH]c1=O`, the inhibition is -2.37%. In the case of `CCCCN(CC)CCCNC(=O)c1ccc(CSc2nc3ccncc3[nH]2)cc1` it was 63% (active); in that of `Cc1nnc(Nc2ccccc2F)s1`, -14.1%.

Turning to `O=[N+]([O-])c1cc(Cl)cc(/C=N/NC(=S)Nc2cc(S(=O)(=O)N3CCOCC3)ccc2Cl)c1O`, the inhibition is 100% (active). The same measure for `Cc1ccc(N2C(=O)CC(Nc3cccc4ccccc34)C2=O)cc1` (configuration not stated): -23%; for `COc1ccc(OCCC(=O)c2ccc(OC)cc2)cc1`: 16.6%. Consider `COc1cc(/C=N/Nc2nn3cnnc3c3ccccc23)cc(OC)c1OC`, for which the inhibition was 52.5% (active). As to `Cc1cccc(COc2ccccc2/C=N/Nc2ccc([N+](=O)[O-])cc2)c1`, the inhibition was 1.32%. On to `O=C1CCCCC1C(=O)c1ccccc1` (configuration not stated), for which the inhibition is 95% (active). In the case of `O=C(Cc1cccs1)Nc1nnc(C2CC2)s1` it was -2.68%. The same measure for `O=C(NCCc1ccccc1)Oc1ccc(Cl)cc1`: 7.49%.

Consider `CS(=O)(=O)c1ccc2c(c1)SC1=NC(=O)/C(=C/c3ccco3)C(=N)N12`, for which the inhibition was 103% (active). The same measure for `COc1ccc(S(=O)(=O)Nc2ccc(O)c(Sc3nc4ccccc4s3)c2)cc1`: 21.8%. For the compound `O=C(NNC(=S)Nc1ccc(F)cc1)[C@H]1C[C@@H]1c1ccccc1`, the inhibition was -82.4%.

In the case of `Nc1ccccc1Sc1ccc(C(F)(F)F)cc1[N+](=O)[O-]`, the inhibition was -1.26%.

`Cc1ccc(NS(=O)(=O)c2ccc(N/N=C/c3ccccc3OCC(=O)O)c([N+](=O)[O-])c2)c(C)c1`: the inhibition is 56.7% (active). The same measure for `Cc1cc(C)cc(NC(=O)C2CCN(c3nc(C)cc(C)n3)CC2)c1`: -11.6%; for `N#CC1=C(N)Oc2c(ccc3cccnc23)C1c1ccncc1` (configuration not stated): -11.2%. On to `Nc1nnnn1/N=C/c1cc([N+](=O)[O-])ccc1O`, for which the inhibition is -18%.

(Values after PubChem BioAssay AID1022 (Emory University Molecular Libraries Screening Center, 2008).)
